# In PubChem BioAssay AID1159580 (chemical genetic matrix, 2015):
# Among all 5,500 compounds or so, about 2,000 (36%) were called active. Inconclusive results (about 18%) are left out. Some of the results follow. Values without a mark were called inactive. Rule as the data show it: active = normalized growth mostly below about 0.91 (no sharp cut-off); inconclusive = no clear call, values can overlap the other calls; inactive = mostly above about 0.92.
# Test: chemical genetic growth profiling, strain panel (AID 1159580);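 also: tested at 20 µM; growth read once vehicle control cultures reached saturation at 30 °C; 1 = growth at the plate median or of vehicle wells; lower values mean less growth of the strain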
# Conditions: growth OD
# [1] = S. cerevisiae deletion strains, locus YAL013W, strain DEP1, hits give low values
# [2] = S. cerevisiae deletion strains, locus YBR229C, strain ROT2, hits give low values
# [3] = S. cerevisiae deletion strains, locus YDL101C, strain DUN1, hits give low values
# [4] = S. cerevisiae deletion strains, locus YDR150W, strain NUM1, hits give low values
# [5] = S. cerevisiae deletion strains, locus YEL061C, strain CIN8, hits give low values
# [6] = S. cerevisiae deletion strains, locus YGR078C, strain PAC10, hits give low values
# [7] = S. cerevisiae deletion strains, locus YHR030C, strain SLT2, hits give low values
# [8] = S. cerevisiae deletion strains, locus YHR087W, strain rtc3, hits give low values
# [9] = S. cerevisiae deletion strains, locus YJR043C, strain POL32, hits give low values
# [10] = S. cerevisiae deletion strains, locus YJR075W, strain HOC1, hits give low values
# [11] = S. cerevisiae deletion strains, locus YKL190W, strain CNB1, hits give low values
# [12] = S. cerevisiae deletion strains, locus YLR039C, strain RIC1, hits give low values
# [13] = S. cerevisiae deletion strains, locus YLR058C, strain SHM2 (second series), hits give low values
# [14] = S. cerevisiae deletion strains, locus YLR085C, strain ARP6, hits give low values
# [15] = S. cerevisiae deletion strains, locus YLR262C, strain YPT6, hits give low values
# [16] = S. cerevisiae deletion strains, locus YML094W, strain GIM5, hits give low values
# [17] = S. cerevisiae deletion strains, locus YMR219W, strain ESC1, hits give low values
# [18] = S. cerevisiae deletion strains, locus YMR263W, strain SAP30, hits give low values
# [19] = S. cerevisiae deletion strains, locus YMR307W, strain GAS1, hits give low values
# [20] = S. cerevisiae deletion strains, locus YNL153C, strain GIM3, hits give low values
# [21] = S. cerevisiae deletion strains, locus YNL298W, strain CLA4 (second series), hits give low values
# [22] = S. cerevisiae deletion strains, locus YNL322C, strain KRE1, hits give low values
# [23] = S. cerevisiae deletion strains, locus YNR030W, strain Alg12, hits give low values
# [24] = S. cerevisiae deletion strains, locus YPL055C, strain LGE1, hits give low values
# [25] = S. cerevisiae deletion strains, locus YPL241C, strain CIN2, hits give low values
# [26] = S. cerevisiae deletion strains, locus YPR135W, strain CTF4, hits give low values
# [27] = S. cerevisiae strains, strain wild type, hits give low values
# [28] = S. cerevisiae deletion strains, locus YCL061C, strain MRC1, hits give low values
# [29] = S. cerevisiae deletion strains, locus YNL128W, strain TEP1, hits give low values
smiles,measurement,setting,value
N#CCC(=O)N(Cc1ccccc1F)C(=O)NC1CCCCC1,normalized growth,[1],0.993
same,normalized growth,[2],1.01
same,normalized growth,[3],0.994
same,normalized growth,"S. cerevisiae deletion strains, locus YDL134C, strain PPH21, hits give low values",0.98
same,normalized growth,[4],0.997
same,normalized growth,[5],1
same,normalized growth,[6],0.994
same,normalized growth,"S. cerevisiae deletion strains, locus YGR229C, strain SMI1, hits give low values",0.987
same,normalized growth,[7],0.957
same,normalized growth,[8],0.974
same,normalized growth,[9],0.994
same,normalized growth,[10],0.963
same,normalized growth,[11],1
same,normalized growth,[12],0.915
same,normalized growth,[13],1
same,normalized growth,[14],0.989
same,normalized growth,[15],0.935
same,normalized growth,[16],0.996
same,normalized growth,[17],0.998
same,normalized growth,[18],1
same,normalized growth,[19],0.913
same,normalized growth,[20],0.988
same,normalized growth,[21],1.01
same,normalized growth,[22],1.01
same,normalized growth,[23],0.986
same,normalized growth,[24],1.01
same,normalized growth,[25],0.994
same,normalized growth,[26],0.866
same,normalized growth,[27],0.997
COC(=O)c1cccc([N+](=O)[O-])c1-c1c(C(=O)OC)cccc1[N+](=O)[O-],normalized growth,[1],0.995
same,normalized growth,[2],1.01
same,normalized growth,[28],1.03
same,normalized growth,[3],1.03
same,normalized growth,[4],1.02
same,normalized growth,[5],0.983
same,normalized growth,[6],1.03
same,normalized growth,[7],1.06
same,normalized growth,[8],0.997
same,normalized growth,[9],1.01
same,normalized growth,[10],0.981
same,normalized growth,[12],0.994
same,normalized growth,[13],0.999
same,normalized growth,[14],1.03
same,normalized growth,[15],0.97
same,normalized growth,[16],0.988
same,normalized growth,[17],0.99
same,normalized growth,[18],1.03
same,normalized growth,[19],0.971
same,normalized growth,[29],0.999
same,normalized growth,[20],1.03
same,normalized growth,[21],1.02
same,normalized growth,[22],1
same,normalized growth,[23],1.03
same,normalized growth,"S. cerevisiae deletion strains, locus YOL006C, strain TOP1, hits give low values",1.08
same,normalized growth,[24],0.974
same,normalized growth,[25],1
same,normalized growth,[26],1.06
same,normalized growth,[27],1.02
O=C(O)c1cccc([N+](=O)[O-])c1C(=O)Nc1ccc(F)cc1,normalized growth,[1],1.01
same,normalized growth,[2],0.996
same,normalized growth,[28],1.01
same,normalized growth,[3],1.01
same,normalized growth,[4],1.03
same,normalized growth,[5],0.98
same,normalized growth,[6],1.01
same,normalized growth,[7],1.1
same,normalized growth,[8],0.965
same,normalized growth,[9],1
same,normalized growth,[10],1.01
same,normalized growth,[11],0.986
same,normalized growth,[12],1.22 [resistant] (active)
same,normalized growth,[13],0.991
same,normalized growth,[14],1
same,normalized growth,[15],1.19 [resistant] (active)
same,normalized growth,[16],1.01
same,normalized growth,[17],0.998
same,normalized growth,[18],0.996
same,normalized growth,[19],0.932
same,normalized growth,[29],0.984
same,normalized growth,[20],1.01
same,normalized growth,[21],0.97
same,normalized growth,[22],1.02
same,normalized growth,[23],0.996
same,normalized growth,[24],0.979
same,normalized growth,[25],1.04
same,normalized growth,[26],1.04
